# Measured values taken from PubChem BioAssay (NCI).
# Compounds without any hit were thinned out: in the full panel of roughly 83,000, 20% have a hit.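 Assay: single dose, 48 h. Readout: percent growth (0 = no net growth; negative = cell death). Active: <10.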 Unmarked numbers belong to inactive results. The source made the active and inactive calls.
# What was measured:
# Test in all cases: NCI-60 one-dose screen, 48 h (100 = growth as untreated, 0 = no growth, -100 = all killed)
# Settings in all cases: 10 µM unless noted
# SR leukemia = test system: SR leukemia
# RPMI-8226 leukemia = test system: RPMI-8226 leukemia
# OVCAR-8 ovarian = test system: OVCAR-8 ovarian
# OVCAR-5 ovarian = test system: OVCAR-5 ovarian
# OVCAR-4 ovarian = test system: OVCAR-4 ovarian
# SK-OV-3 ovarian = test system: SK-OV-3 ovarian
# IGROV1 ovarian = test system: IGROV1 ovarian
# OVCAR-3 ovarian = test system: OVCAR-3 ovarian
# HS 578T breast = test system: HS 578T breast
# NCI/ADR-RES ovarian = test system: NCI/ADR-RES ovarian
# T-47D breast = test system: T-47D breast
# BT-549 breast = test system: BT-549 breast
# MDA-MB-435 melanoma = test system: MDA-MB-435 melanoma
# SW-620 colon = test system: SW-620 colon
# MCF7 breast = test system: MCF7 breast
# HCT-116 colon = test system: HCT-116 colon
# HCC-2998 colon = test system: HCC-2998 colon
# KM12 colon = test system: KM12 colon
Compound,growth (SR leukemia),growth (RPMI-8226 leukemia),growth (OVCAR-8 ovarian),growth (OVCAR-5 ovarian),growth (OVCAR-4 ovarian),growth (SK-OV-3 ovarian),growth (IGROV1 ovarian),growth (OVCAR-3 ovarian),growth (HS 578T breast),growth (NCI/ADR-RES ovarian),growth (T-47D breast),growth (BT-549 breast),growth (MDA-MB-435 melanoma),growth (SW-620 colon),growth (MCF7 breast),growth (HCT-116 colon),growth (HCC-2998 colon),growth (KM12 colon)
COc1ccc(/C=C2\COc3ccc(-c4ccccc4)cc3C2=O)c(OC)c1,69.1%,77.4%,96.4%,101%,64.7%,107%,120%,98.3%,125%,72.6%,68.1%,91.2%,119%,92.9%,76.9%,75.7%,75.4%,97.7%
COc1cc2c(c(O)c1Br)C(=O)c1c(O)cc(C[C@H](C)O)cc1[C@H]2[C@H]1c2cc(C[C@H](C)O)cc(O)c2C(=O)c2c1cc(OC)c(Br)c2O,-5.41% (active),9.04% (active),10.4%,0.764% (active),11.5%,8.82% (active),2.65% (active),-27.4% (active),9.13% (active),56.3%,8.03% (active),17.3%,9.24% (active),18.2%,8.05% (active),10.1%,26%,9.13% (active)
CCCCCCNC(=O)Nc1ccc2cc3ccc(NC(=O)NCCCCCC)cc3nc2c1,-33% (active),0.729% (active),-82.7% (active),9.67% (active),56.9%,13.2%,11.4%,-5.6% (active),-53.7% (active),100%,-24.8% (active),89.4%,-83.6% (active),-78.1% (active),-57.4% (active),-18.9% (active),-24.5% (active),19.4%
CCc1c(Cl)nc(N)nc1Nc1ccc(C)c(C)c1,73%,104%,102%,110%,98%,109%,97.4%,116%,97.9%,99.2%,91.2%,106%,99.6%,102%,83.1%,76%,101%,99.2%
CCCCNC(=O)Oc1ccc(/C(=C(\C)c2ccccc2)c2ccc(OCCN3CCCCC3)cc2)cc1,0.363% (active),42.7%,71.9%,89.5%,75.4%,71.6%,76.9%,64.7%,56.9%,63.1%,31.6%,62%,67.8%,60.8%,22.5%,42.8%,79%,52.1%
COc1cc(F)c(/C=C/c2cc(/C=C/c3cc(OC)c(OC)cc3F)on2)cc1OC,46.9%,68.2%,87.1%,97.6%,101%,105%,79.5%,36.1%,89.2%,89.3%,79%,91.4%,7.63% (active),80.4%,70.6%,60.3%,91.9%,54.6%
CCCCCCCCO/N=C\c1c2c(O)c3c(O)c(C)c4c(c3c1O)C(=O)C(C)(O/C=C\C(OC)C(C)C(OC(C)=O)C(C)C(O)C(C)C(O)C(C)/C=C\C=C(\C)C(=O)N2)O4 (stereo not given),6.26% (active),9.95% (active),24%,48.8%,29.4%,30.5%,23.4%,22.2%,-2.52% (active),32.1%,30.5%,45.9%,13.5%,15.1%,21.7%,11.6%,14.7%,17.1%
O=S(=O)(NCCNc1nccc(-c2c(-c3cccc(O)c3)nc3occn23)n1)c1ccccc1,75.7%,92.8%,79.8%,117%,123%,97.2%,47.8%,97.9%,91.8%,112%,74%,96%,28.5%,103%,49.4%,53.8%,113%,83.3%
O=[N+]([O-])c1cc(Br)c2cccc3c2c1CC3,93.3%,109%,97%,99.4%,104%,114%,111%,108%,130%,114%,101%,114%,113%,107%,89%,106%,103%,109%
[O-][n+]1c(Cl)cc(Cl)c2ccccc21,89.2%,95%,87.4%,101%,101%,94.4%,104%,93.7%,92.2%,101%,97.7%,–,101%,107%,97.4%,103%,104%,95.1%
O=C1Nc2cc(-c3cccc([N+](=O)[O-])c3)ccc2/C1=C/c1ccc[nH]1,11.3%,81.3%,101%,48.8%,45.4%,59.6%,54.5%,70.6%,102%,99.2%,-10.6% (active),23%,97.7%,93.3%,16%,97.9%,61%,46.7%
O=C(CCN1CCCC1)c1ccc([N+](=O)[O-])cc1,98%,92.7%,101%,102%,102%,101%,105%,104%,112%,100%,88.6%,–,107%,105%,87.6%,105%,94.8%,105%
Cn1cc(CC2CC(=O)N(c3ccccc3)C2=O)sc1=NC(=O)c1ccccc1 (stereo not given),96%,105%,104%,95.2%,103%,97.1%,93.1%,99.2%,89.8%,97.5%,91.1%,87.2%,101%,94.5%,99.2%,–,100%,98.6%
CCc1ccc(-c2cn3ccnc3c(-c3ccc4ncn(Cc5ccccc5)c4c3)n2)cc1,50.1%,44.6%,69.2%,85.1%,64.9%,99.4%,75%,68.8%,78.2%,58.8%,5.18% (active),84.1%,49.1%,81.2%,42%,38.8%,74.8%,54.3%
COc1cc2c(=O)n(CCN(C)C)c3c4cc5c(cc4ccc3c2cc1OC)OCO5,2.29% (active),-27.7% (active),11.4%,-17.5% (active),5.11% (active),-5.08% (active),-16% (active),-41.9% (active),9.24% (active),2.87% (active),-20.5% (active),1.42% (active),-65.4% (active),-17.9% (active),7.27% (active),–,-58.1% (active),-25.2% (active)
CCN(CC)CCOc1ccc(NC(=O)C(C(C)C)N2C(=O)/C(=C/c3ccc(Br)cc3)SC2=S)cc1 (stereo not given),-42% (active),19.5%,25.6%,66.4%,70.5%,113%,82.2%,94%,84.2%,80%,93.1%,110%,97%,41.9%,19.3%,–,73%,99.4%
CCN1CCN(CCNc2nccc(-c3c(-c4cccc(OC)c4)nc4occn34)n2)S1(=O)=O,96.3%,96.2%,99.3%,130%,114%,92%,79.9%,107%,114%,109%,76.3%,111%,52.2%,132%,86.1%,–,130%,100%
